L major viab: Leishmania major promastigote growth inhibition. Leishmania major promastigotes, resazurin fluorescence viability. actives 9% (n = 200,000). inhibition, % at 10 µM; in the data active = inhibition above about 50%;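 note: promastigotes grown with compound for 44 hours at 28 °C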
Autophagy mod: modulators of autophagy; MEF GFP-LC3 puncta imaging; test concentration mostly 10 µM; calls only at 10 µM (by protocol); actives 0.98% (n = 190,000); AID 463193;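 active = percentage of spot-positive cells more than 3 SD above its plate mean, without a fluorescence outlier flag or 80% toxicity; inconclusive = no clear call, values can overlap the other calls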;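 note: spot-positive cell cutoff set from DMSO-treated cells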
Insulin prom up: MIN6 insulin promoter up-regulation; MIN6 insulin promoter-GFP reporter, high-content imaging; hits give high values; z-score at 5 µM; actives 0.3% (n = 190,000); AID 1625;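 active = z-score above 3 at 5 µM with at least 500 cells counted in the well; inconclusive = wells under 500 cells, flagged as cytotoxic or low count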
WT yeast gro inh: growth inhibition of WT yeast, mitochondrial fusion screen. mitochondrial fusion phenotypic screen, WT strain. inhibition, % at 10 µM. actives 2.1% (n = 190,000); in the data active = inhibition above about 58%; tested in S. cerevisiae
INS promoter inh: TRM-6 insulin promoter activity inhibition | TRM-6 cells (human fetal islet line), insulin promoter-eGFP reporter, imaging; reporter expression induced with tamoxifen | inhibition, % at 2 µM | actives 0.9% (n = 130,000) | AID 1273;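 active = inhibition above the mean plus 3 SD, with well images judged a real hit on visual review, cut at about 60% in these data, passing the limit was not always enough; inconclusive = inhibition over the cutoff but images rejected on review; inactive = inhibition not above the cutoff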
Active calls of the source: *. The list is not random: actives were taken first. Their share in the collection is about 11%.

CCCC(=O)Nc1nc2ccc(OCC)cc2s1 was read as L major viab 15, Insulin prom up -1.2 and WT yeast gro inh 11.
c1ccc(Oc2cccc(CN3CCOCC3)c2)cc1 was read as L major viab 100*, Autophagy mod inactive, Insulin prom up 1.9, WT yeast gro inh -2 and INS promoter inh 60.
CCCCOC(=O)c1ccc(NC(=O)C(=O)NCC2CCCO2)cc1 (stereo not drawn) was read as L major viab 2, Autophagy mod inactive, WT yeast gro inh -2 and INS promoter inh 4.
For COc1ccccc1NS(=O)(=O)c1cc(NC(=O)CNC(=O)c2ccccc2)ccc1C the results were L major viab 64*, Autophagy mod inactive, Insulin prom up 0.15, WT yeast gro inh -9 and INS promoter inh -15.
Screening O=C(CSc1nncn1-c1ccccc1)Nc1cccc(S(=O)(=O)N2CCCCC2)c1 returned L major viab 63*, Autophagy mod inactive, Insulin prom up 1.4, WT yeast gro inh 11 and INS promoter inh 24.
For O=c1[nH]ncc(NCc2ccc(Cl)cc2)c1Cl the results were L major viab -3, Autophagy mod inactive, Insulin prom up -0.65, WT yeast gro inh -2 and INS promoter inh 39.
CCCCC(CC)C(=O)Nc1ccc(C)c(O)c1 (stereo not drawn) was read as L major viab -1, Autophagy mod inactive, Insulin prom up -0.71 and WT yeast gro inh -4.
Screening COc1ccc(Nc2nc(NCC3CCCO3)nc(N)c2[N+](=O)[O-])cc1 (stereo not drawn) returned Insulin prom up 0.14.
For COc1ccc(N2CCN(C(C)C(=O)Nc3nnc(C)s3)CC2)cc1 (stereo not drawn) the results were L major viab -5, Autophagy mod inactive, Insulin prom up -1.2 and WT yeast gro inh -16.
Screening Cc1cccc(NCc2nc3ccccc3n2Cc2ccccc2)c1 returned L major viab 30, Autophagy mod inactive, Insulin prom up -0.65, WT yeast gro inh 75* and INS promoter inh -38.
For O=C1CSC(=S)N1c1cccnc1 the results were L major viab -6, Autophagy mod inactive, Insulin prom up -1.7, WT yeast gro inh 3 and INS promoter inh -68.
`Cc1c(Cl)cccc1NC(=S)/C(=C(\[O-])c1ccc(Cl)s1)[n+]1ccccc1` gave L major viab 64*, Autophagy mod inactive, Insulin prom up 0.85, WT yeast gro inh 25 and INS promoter inh -7.
`CCOC(=O)c1ccc(NC(=O)Nc2ccc(F)cc2)cc1` gave L major viab 96*, Autophagy mod inactive, Insulin prom up -1.3, WT yeast gro inh 14 and INS promoter inh 47.
Screening Cc1nnc(C)n1N returned L major viab -8, Autophagy mod inactive, Insulin prom up 0.02 and WT yeast gro inh -4.
`Cn1cnc([N+](=O)[O-])c1SCC(=O)NN` gave Insulin prom up -0.22.
`COc1ccc(NCc2ccc([N+](=O)[O-])s2)c(OC)c1` gave L major viab 98*, Autophagy mod inactive, Insulin prom up 0.53, WT yeast gro inh -1 and INS promoter inh -27.
For CCCOC(=O)c1ccc(NC(=O)C(=O)NCC2CCCO2)cc1 (stereo not drawn) the results were L major viab 55*, Autophagy mod inactive, Insulin prom up 0.02, WT yeast gro inh -2 and INS promoter inh -3.
`COc1ccc(NS(=O)(=O)c2cc(NC(=O)Cn3cnc4c3c(=O)n(C)c(=O)n4C)ccc2C)cc1` gave L major viab 2, Autophagy mod inactive, Insulin prom up 0.38 and WT yeast gro inh 0.
For O=S1(=O)C=CC(Nc2ccccc2)C1 (stereo not drawn) the results were L major viab -3, Autophagy mod inactive, Insulin prom up 0.16, WT yeast gro inh 3 and INS promoter inh -23.
`CCOC(=O)CN(c1cc([N+](=O)[O-])ccc1OC)S(C)(=O)=O` gave L major viab -6, Autophagy mod inactive, Insulin prom up -0.19 and WT yeast gro inh 1.
Screening CN(C(=O)c1ccc(COc2ccccc2Br)o1)c1ccccc1 returned L major viab 19, Autophagy mod inactive, Insulin prom up -0.19, WT yeast gro inh 67* and INS promoter inh 19.
`CCn1ncc(CNC(=O)c2cccc([N+](=O)[O-])c2)c1C` gave L major viab -4, Autophagy mod inactive, Insulin prom up -0.24 and WT yeast gro inh -3.
Screening Cc1cccc(C(=O)N2CCN=C2SCc2ccc([N+](=O)[O-])cc2)c1 returned L major viab 10, Autophagy mod inactive, Insulin prom up 0.87, WT yeast gro inh -22 and INS promoter inh -45.
`COc1ccc(S(=O)(=O)NC(CC(=O)N2CCc3ccccc32)c2ccco2)cc1` (stereo not drawn) gave L major viab 76*, Autophagy mod inactive, Insulin prom up 0.17, WT yeast gro inh 15 and INS promoter inh 5.
`NCCc1nnc(SCc2c(Cl)cccc2Cl)o1` gave Insulin prom up 0.57.
COCCn1nnnc1C(c1ccccc1OC)N1CCc2ccccc2C1 (stereo not drawn) was read as L major viab 85*, Autophagy mod inactive and INS promoter inh -73.
Screening Cc1ccc2nc(-c3ccccc3)c(-c3ccccc3)nc2c1 returned L major viab 2, Autophagy mod inactive, Insulin prom up -0.76 and WT yeast gro inh 65*.
CCN(CC)CCc1c(C)[nH]c(C(=O)OCc2ccccc2)c1C was read as L major viab 100*, Autophagy mod inactive, Insulin prom up -0.48, WT yeast gro inh -14 and INS promoter inh -19.
Screening COc1ccc(CNCCC(c2ccc(F)cc2)c2ccc(OC(C)C)cc2)cc1OC (stereo not drawn) returned Insulin prom up -0.11.
CC(=O)Nc1ccc(NS(=O)(=O)c2ccc(Cl)c(C(=O)O)c2)cc1 was read as L major viab -10, Autophagy mod inactive, Insulin prom up 0.34, WT yeast gro inh -14 and INS promoter inh 79*.
C=CCn1c(N)c(C(=O)OCCC)c2nc3ccccc3nc21 was read as L major viab 100*, Autophagy mod inactive, Insulin prom up -1.1, WT yeast gro inh 8 and INS promoter inh 3.
Screening COc1ccc(N2CCN(CC(=O)Nc3c(C)cc(C)cc3C)CC2)cc1 returned L major viab 79*, Autophagy mod inactive, Insulin prom up -0.69, WT yeast gro inh 17 and INS promoter inh 27.
For CCOC(=O)c1ccc(NCCOC)c([N+](=O)[O-])c1 the results were L major viab -5, Autophagy mod active, Insulin prom up -1.8 and WT yeast gro inh 0.
Screening COC(=O)c1cc(=O)n(Cc2ccc3c(c2)OCO3)c(=Nc2ccccc2)s1 returned L major viab 82*, Autophagy mod inactive, Insulin prom up -1.2, WT yeast gro inh 2 and INS promoter inh -40.
Screening COc1ccc(CC(=O)N2CCN(c3ccccn3)CC2)cc1OC returned L major viab -4, Autophagy mod inactive, Insulin prom up -0.16, WT yeast gro inh -14 and INS promoter inh -320.
